Results from PubChem BioAssay AID588346 (National Center for Advancing Translational Sciences (NCATS), 2011).
Results filed as inconclusive are left out. A call without a number means that no potency is given here. Calls of active or inactive are those of the source. Calls follow the shape of the dose curve; as a rule, active = well fitted curve in the direction sought with a large enough effect; inconclusive = small, poorly fitted or top-dose-only effect, or another doubt; inactive = no such curve, though single readings can be large or run the other way.

Experiment: qHTS Assay for Inhibitors of Histone Lysine Methyltransferase G9a: Hit Confirmation in b-rIgG Counterscreen
Settings: AlphaScreen b-rIgG bead counterscreen, signal interference; series mostly up to 55.7 µM
Description: Methylated lysines, on the N-terminal tails of histone proteins serve as epigenetic markers to recruit factors that can then modify local chromatin structure to lead to functional consequences. G9a and other members of the SUV39 family of the SET domain-containing superfamily of histone lysine methyltransferases (HMT) have been identified to specifically methylate Lys9 of histone H3 (H3K9). G9a catalyzes the mono- and di-methylation of H3K9 in mammalian euchromatic regions, where the resulting H3K9me2 is indicative of transcriptional repression. […] The inhibition of G9a will result in transcriptional activation and work synergistically with DNA methyltransferase and histone deacetylase inhibitors, to kill cancer cells. This qHTS assay for identification of G9a inhibitors is a chemiluminescence based AlphaScreen (PerkinElmer). Methylation of biotinylated-histone peptide is measured through specific antibody-based detection, in conjunction with streptavidin-coated donor and anti-IgG antibody-coated acceptor beads. The method is particularly well suited for detection of inhibitors acting by the desired histone peptide competitive mechanism and is applicable to testing other HMTs. Although AlphaScreen has significant advantages with its utility in a variety of epigenetic target assays, the primary screening data provided in this deposition should be used with caution due to the prevalence of screening artifacts. Because an AlphaScreen counterscreen is highly recommended to be run against any putative actives to eliminate non specific artifacts, this assay was used as a counterscreen. Quinn et al. A chemiluminescence-based method for identification of histone lysine methyltransferase inhibitors. Mol Biosyst 6(5): 782-8. 2010. PMID: 20567762 [2] Baell,Holloway. New substructure filters for removal of pan assay interference compounds (PAINS) from screening libraries and for their exclusion in bioassays. J Med Chem. 53(7):2719-40. 2010. PMID: 20131845 NIH Chemical Genomics Center [NCGC] NIH Molecular Libraries Probe Production Network [MLPCN] MLPCN Grant: MH084681-02 Assay Submitter (PI): Structural Genomic Consortium - Toronto, Peter Brown
Biotinylated rabbit-IgG (b-rIgG) (Santa Cruz Biotechnology, Inc., Santa Cruz, CA) was added to 1,536-well plates in a 3 uL dispense. Compounds were added in a 23 nL pin-transfer step, and plates were incubated at room temperature for 15 min. Streptavidin-coated donor and anti-rIgG acceptor AlphaScreen beads were added (1 uL) for final concentrations of 20 ug/mL each bead and 1 nM b-rIgG, and plates read on the Envision after a 15 min incubation at room temperature in the dark.

SMILES	Potency
C/C=C/c1ccc(OCC(=O)OCC(=O)NC2CC2)c(OC)c1	inactive
CCCC(=O)N1CCN(c2ccc(NC(=O)c3ccc([N+](=O)[O-])o3)cc2Cl)CC1	inactive
C[n+]1cc2c3c(ccc2c2ccc4cc5c(cc4c21)OCO5)OCO3	inactive
CNC(=O)Oc1ccc2c(c1)[C@]1(C)CCN(C)[C@@H]1N2C	inactive
CCN1CCc2nc(N)oc2CC1	inactive
NC(=S)N/N=C/c1ncc(C(F)(F)F)cc1Cl	inactive
N=c1n(CC(=O)c2ccc([N+](=O)[O-])cc2)c2ccccc2n1Cc1ccccc1Cl	inactive
COc1cc2nc(N3CCN(C(=O)C4COc5ccccc5O4)CC3)nc(N)c2cc1OC (stereo not given)	inactive
O=C1CN(c2nc(-c3ccccc3)c3cc(Cl)ccc3n2)c2ccccc2N1	inactive
COc1cccc(N2CCN(S(=O)(=O)c3ccc(-n4cnnn4)cc3)CC2)c1	inactive
O=C1C=C(Nc2ccc(Cl)cc2)C(=O)N1c1ccc(Cl)cc1	inactive
CN(c1ccccc1)S(=O)(=O)c1nnc(NC(=O)c2ccccc2)s1	inactive
COc1cc2c(cc1C(F)(F)F)N(C(=O)Nc1cc(F)cc(-c3cccnc3)c1)CC2	inactive
O=C(CSc1cccc2cccnc12)N1CCCC1	inactive
O=C(NN1C(=O)c2ccccc2NC1c1ccc([N+](=O)[O-])o1)c1ccc([N+](=O)[O-])cc1 (stereo not given)	inactive
Cc1ccc(C(C)C)c(OCc2ccc(C(=O)N/N=C/c3cccc(O)c3O)cc2)c1	inactive
COc1ccc2c(C)cc(SCC(=O)N(C)C3CCS(=O)(=O)C3)nc2c1 (stereo not given)	inactive
COc1ccc2c(C)nc(Nc3nc(-c4ccccc4)cc(=O)[nH]3)nc2c1	inactive
O=c1c2ccccc2nc(COc2ccccc2)n1/N=C/c1c[nH]c2ccccc12	inactive
CCc1nnc(NC(=O)c2cccc(C(=O)Nc3nnc(CC)s3)n2)s1	inactive

SMILES	Potency
Oc1ccc(Br)cc1C=Nc1ccc2c3c(cccc13)CC2	inactive
Nc1nc2ccc(Cl)cc2c2nc(-c3ccco3)nn12	inactive
COc1ccccc1N1CCN(CCN2C(=O)CC3(CCCC3)CC2=O)CC1	inactive
COCCNC(=S)N/N=C(\C)c1ccccc1O	inactive
COc1ccc(NC(=O)c2ccc(-c3ccc(-c4noc(C)n4)cc3C)cc2)cc1N1CCN(C)CC1	28.2 µM (active)
CCC(=O)N1CCN(c2ccc(NC(=O)c3ccc([N+](=O)[O-])o3)cc2Cl)CC1	inactive
NC(=O)c1cc[n+](CC2=C(C(=O)O)N3C(=O)[C@@H](NC(=O)[C@@H](c4ccccc4)S(=O)(=O)[O-])[C@H]3SC2)cc1	inactive
O=C(N/N=C/c1ccccn1)c1cc(-c2ccc(Cl)cc2)nc2ccccc12	inactive
CC(C)C(=O)NC(c1ccc(N(C)C)cc1)c1ccc2cccnc2c1O (stereo not given)	inactive
CCCCOC(=O)Cn1c2ccc(OC)cc2c2nc3ccccc3nc21	inactive
CNc1nc(N2CCCN(C)CC2)nc2cc(OC)c(OC)cc12	inactive
CCOn1c(=O)c[n+]([O-])c2ccccc21	inactive
Oc1c(N=Nc2ccccn2)ccc2ccccc12	11.2 µM (active)
CSc1nsc(/C=C/Nc2cccc(Cl)c2)c1C#N	inactive
Cc1ccc(/C=[N+](\[O-])c2ccc(N(C)C)cc2)c2nsnc12	inactive
COc1nc(Nc2nc3ccccc3c(=O)[nH]2)nc2ccc(C)cc12	inactive
COc1ccc(NC(=O)CSc2nc3c(oc4ccccc43)c(=O)n2Cc2ccco2)cc1Cl	inactive
Ic1ccc(N2CCN(Cc3c[nH]c4ncccc34)CC2)cc1	inactive
CC(C)N(CCC(=O)c1ccc2ccccc2c1)Cc1ccccc1	inactive
O=C(CSc1cccc[n+]1[O-])c1ccccc1Br	inactive
